Source: PubChem
KDM5B inhibitor – inhibitors of human KDM5B histone demethylase | Q9UGL1 | KDM5B demethylase, FDH-coupled NADH fluorescence (FDH is formaldehyde dehydrogenase) | Potency, µM (top dose mostly 57.7 µM), hits mostly inhibitors | 220,000 compounds, 2.6% hits; active = well fitted inhibition curve with a large enough effect; also: nearly all actives have a fitted effect of over 70% in size
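Measured: NADH fluorescence change, 30 min, RT. System: KDM5BΔAP 200 nM final, H3K4me3 peptide, α-KG, Fe(II), ascorbate, NAD⁺ plus FDH, pH 7.5 HEPES. Compounds: titrated, 10 min pre-incubation with enzyme.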
Large screens that a line does not name were inactive. Many of the other results were omitted from the sample, so hits are more common in it than they were.

CCN(CC)Cc1ccc(CNS(=O)(=O)c2cccs2)cc1	none
CCN(C(=O)Cn1nc(Cc2cccnc2)c2ccccc2c1=O)c1ccc(C)c(C)c1	none
O=C(CC12CC3CC(CC(C3)C1)C2)NCc1ccc(Cl)cc1Cl	none
CSc1ccc(NC(=O)CCCc2nc(C(C)C)no2)cc1	none
O=C(NCCc1ccccn1)c1cc2n(n1)CC(c1ccc(Br)cc1)OC2 (stereo unspecified)	none
O=C(NC1CCN(c2cc(-c3ccccc3)[nH]n2)CC1)c1ccccc1Cl	none
Cc1oc2cc(OCC(=O)N3CCC(C(=O)O)CC3)ccc2c(=O)c1-c1ccc(Cl)cc1	none
O=C(c1cccs1)N1CC(Oc2cccc(-c3nc(-c4ccccc4)no3)c2)C1	none
COc1ccc(NC(=O)c2ccc3c(c2)NC(=O)CS3)cn1	none
CC1(C)CC2CC(C)(CN2C(=O)CSc2ncc(C(F)(F)F)cc2Cl)C1 (stereo unspecified)	none
CCCC(=O)NCC(=O)N(CCN(C)C)Cc1ccc(Cl)cc1	none
C[S+](=O)([O-])Nc1cccc(-c2nc(N3CCOCC3)cc3c2CN(CC2CC2)C3=O)c1	KDM5B inhibitor 28µM
O=C(NCC1OCCc2ccccc21)c1ccc(Cl)cc1Cl (stereo unspecified)	none
Cc1ccc(C(=O)OC2CCOC2=O)s1 (stereo unspecified)	none
Cc1nccn1CCNC(=O)CCC[C@H]1NC[C@@H]2C[C@H]1CN(Cc1ccccc1)C2	none
O=C(Nc1cc(F)ccc1Cl)c1cc2n(n1)CC(c1ccc(Br)cc1)OC2 (stereo unspecified)	KDM5B inhibitor 25.1µM
CCCNC(=O)COc1nc2ccccc2nc1N1CCOCC1	none
COc1ccc(C2C(C(=O)OC(C)(C)C)=C(C)N=C3SC=C(CC(=O)N4CCCC4)N32)cc1OC (stereo unspecified)	none
CCc1ccc2oc(=O)cc(CN3CCCCCC3)c2c1	none
CN(C)c1ccc(NC(=O)c2cccc(S(=O)(=O)NCc3cccs3)c2)cc1	none
COC[C@@H]1CCCN1Cc1cn(Cc2ccccc2)nc1-c1cc2ccccc2o1	none
Cc1nc2ncccn2c1C(=O)N1CCC(c2nccn2CC(N)=O)CC1	KDM5B inhibitor 28µM
Cc1nc2cc(NC(=O)c3ccc(Cl)c(Cl)c3)ccc2o1	none
O=c1c(Cl)c(N2CCN(S(=O)(=O)c3ccc4ccccc4c3)CC2)cnn1-c1ccccc1	none
O=C(NC1CCN(C(=O)N2CC3CC(C2)[C@H]2CCCC(=O)N2C3)CC1)c1ccccc1 (stereo partly specified)	none
Cc1ccccc1Cn1cnc(NS(=O)(=O)c2c(C)n[nH]c2C)n1	none
O=C(C1CCC1)N1CCC(N2CC(OCC3CC3)C23CCCCC3)CC1 (stereo unspecified)	none
CC(=O)c1cccc(NC(=O)c2ccccc2SCc2cccs2)c1	none
CN(C)CC1(O)CCCN(Cc2cc3ccccc3n2C)C1 (stereo unspecified)	none
Cc1ccc(CN2CCC(CNc3nccc(-c4ccccn4)n3)CC2)o1	KDM5B inhibitor 28µM
O=C(O)CS(=O)(=O)Cc1cccc(Br)c1	none
COCCNC(=O)c1cc(-c2ccc(OC)cc2)nc2c1c(C1CCCN1)nn2C (stereo unspecified)	KDM5B inhibitor 79.4µM
CC(C)C[C@@H]1N[C@H](C(=O)NC(C)C)Cc2cn(Cc3ccccn3)c3cccc1c23	none
Cc1ccccc1NC(=O)c1ccc2c(c1)OCCN(CCC(F)(F)F)C2	none
CC(C)NC(=O)CN(C)CC(O)COc1c(Cl)cccc1Cl (stereo unspecified)	none
N#Cc1cccc(CN2C3CCC2CN(C(=O)c2ccncc2)C3)c1	none
COc1ccc(-c2nc(C(=O)NCc3cccnc3)n3ccccc23)cc1	KDM5B inhibitor 28µM
O=C1[C@H]2CN(Cc3ccc(Cl)cc3)C[C@H]2C(=O)N1CCc1ccccc1	none
C[S+](=O)([O-])N1CCCC(c2nnc3n2CCNC3)C1 (stereo unspecified)	none
COC(=O)[C@@H]1Cc2nc[nH]c2CN1Cc1ccc(OC)c2ccccc12	KDM5B inhibitor 32µM
Cn1ncc2c(C(=O)NC3CC3)cc(-c3cccnc3)nc21	KDM5B inhibitor 89µM
COC(=O)c1cccc(NC(=O)CC2Sc3ccccc3NC2=O)c1 (stereo unspecified)	none
NC(N)=N/N=C/C#Cc1ccccc1	none
O=C(Nc1cccc(-c2cccc(F)c2)c1)C1CCN(CC2CCOC2)CC1 (stereo unspecified)	none
COc1ccc(Nc2nc3ccccc3nc2NS(=O)(=O)c2ccc(C)c(C)c2)cc1OC	none
CC1(C(=O)Nc2ccccc2)COCc2cnc(Nc3ccccc3)nc21 (stereo unspecified)	none
COc1cc(/C=C/C(=O)c2ccccc2C)cc(OC)c1OC(F)F	none
Cc1cc(-c2cc3c(cn2)CN(Cc2ccc4[nH]ccc4c2)CCN3)ccn1	none
CN(Cc1ccco1)C(=O)c1cccc(S(=O)(=O)N2CCCCC2)c1	none
CCOc1cc(-c2noc(-c3nnn4c3COC(c3ccc(F)cc3)C4)n2)ccc1OC (stereo unspecified)	KDM5B inhibitor 25.1µM
CC(Sc1ccc(C(F)(F)F)cn1)C(=O)NC(C)(C#N)C(C)C (stereo unspecified)	none
CCOC(=O)c1ccc(NC(=O)CSc2ncnc3c(-c4ccc(OC)cc4)c[nH]c23)cc1	none
CCC(CC)c1nn2c(=O)cc(COc3ccc(NC(=O)c4ccco4)cc3)nc2s1	none
Cc1cc(SCC(=O)NCCC#N)nc2c(C)cccc12	none
COc1ccccc1NC(=O)Cn1c(=O)n(-c2cccc(C)c2)c(=O)c2c1cc(C)n2C	none
CCCNC(=O)NC(C)c1ccccn1 (stereo unspecified)	none
O=C(O)C[C@@H]1CCN(C(=O)NCc2ccccc2)C[C@@H]1CC1=NCCc2ccccc21	none
Cc1ccc(N2CCCS2(=O)=O)cc1NS(=O)(=O)c1ccc(F)cc1C	none
CC(=O)Nc1ccc(C(C)=O)cc1OCc1ccccc1C	none
COc1ccc(-c2nc3nccc(-c4ccsc4)n3n2)c(OC)c1	KDM5B inhibitor 17.8µM
O=C(Nc1ccc(CN2CCOC2=O)cc1)N1CCCC1	none
COCCn1c(SCC(=O)c2ccc(Cl)cc2)nnc1-c1ccc(Cl)cc1	none
O=C(CNC(=O)c1cc(F)cc(F)c1)NCCN1CCc2ccccc2C1	none
COc1ccccc1C(=O)NC1CCN(c2cc(-c3cccs3)[nH]n2)C1 (stereo unspecified)	KDM5B inhibitor 16µM
CN(C)c1nccnc1OC1CCN(S(=O)(=O)c2ccccc2)C1 (stereo unspecified)	none
O=C(CN1CC2CC(C1)[C@H]1CCCC(=O)N1C2)NCCCN1CCCc2ccccc21 (stereo partly specified)	KDM5B inhibitor 14µM
COc1ccc2c(C)c(CC(=O)NCc3ccc(F)cc3)c(=O)oc2c1	none
Fc1ccc(-c2nc(-c3ccccc3)c(-c3ccc(F)cc3)o2)cc1	none
COCCN(C)C[C@@H]1CN(C(=O)c2ccc(=O)[nH]n2)C[C@@H]1CO	none
COC(=O)N1CCC2(C1)N=C(c1ccncc1)C(=O)N2 (stereo unspecified)	none
Cc1cc(NC(=O)c2cnc3ccccc3n2)ccc1N1CCN(C)CC1	none
COc1cc(OC)cc(C(=O)NC2CCN(c3cc(-c4cccs4)[nH]n3)C2)c1 (stereo unspecified)	KDM5B inhibitor 3.5µM
O=C(Cc1n[nH]c(=O)c2ccccc12)Nc1cccc(S(=O)(=O)Nc2cccc(Cl)c2)c1	none
COc1cccc(-c2cc(-c3ccncc3)c3cncn3c2)c1OC	none
